Screening results as filed in PubChem.
This is a sample that favours compounds with a hit; in the whole collection about 0.83% have one here.
Smad3 FoxH1 inh – Smad3/FoxH1 peptide binding inhibitors, primary screen, biochemical, TR-FRET. TR-FRET Smad3/Dy647-FoxH1 peptide binding, europium anti-His. actives 0.29% (n = 88,000). inhibition, % at 25 µM. Mothers against decapentaplegic homolog 3 (Homo sapiens), P84022;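 active = compounds that reduce the energy-transfer binding signal between the protein and its labelled peptide by more than half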
Target sequence (P84022 whole entry, looked up): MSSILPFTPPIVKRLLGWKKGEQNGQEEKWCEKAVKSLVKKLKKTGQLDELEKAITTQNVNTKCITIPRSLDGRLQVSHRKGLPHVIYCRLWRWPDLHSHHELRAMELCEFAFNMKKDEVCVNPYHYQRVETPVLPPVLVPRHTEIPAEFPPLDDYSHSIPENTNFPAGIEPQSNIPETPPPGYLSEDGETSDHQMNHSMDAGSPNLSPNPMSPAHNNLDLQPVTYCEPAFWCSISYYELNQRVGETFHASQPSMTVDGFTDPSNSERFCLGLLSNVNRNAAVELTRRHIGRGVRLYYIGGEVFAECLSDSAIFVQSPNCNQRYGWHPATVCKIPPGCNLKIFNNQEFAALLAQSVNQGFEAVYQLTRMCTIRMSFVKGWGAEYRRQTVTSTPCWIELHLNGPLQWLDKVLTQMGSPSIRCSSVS
MRP-1 activ – H69AR viability gain despite doxorubicin, primary screen, MRP-1 activator project, H69AR cells, CellTiter-Glo | viability rescue | viability increase, % at 10 µM | actives 0.61% (n = 140,000) | AID 799, 2007;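 active = viability gain under doxorubicin at or above a set limit, the compound median plus 3 SD, cut at about 4.7% in these data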;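 note: MRP-1 overexpressing cells given doxorubicin 25 µM after compound pretreatment; 18-22 h compound pretreatment then 72 h with doxorubicin before readout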
Candida biofilm – clotrimazole potentiators killing Candida biofilms, primary screen, with clotrimazole, Alamar Blue; C. albicans biofilm + clotrimazole; actives 0.14% (n = 85,000); inhibition, % at 6 µM;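 active = inhibition above 20%; inactive = inhibition below 20%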;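 note: preformed 24 hr biofilms exposed to compound for 48 hr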
MRP resist rev – reversal of MRP1-mediated doxorubicin resistance, primary screen, H69AR cells, doxorubicin co-treatment; H69AR cells + 2 uM doxorubicin, CellTiter-Glo, 72 h; differential viability (reversal), % at 10 µM; actives 0.04% (n = 85,000); AID 602, 2007;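 active = viability drop by adding the cancer drug above about 55%, with treated viability meeting a 40% cutoff, limit read from the data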;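 note: larger differential means the compound sensitizes cells more to doxorubicin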
A number is an active result; . = inactive; / = no result shown; [ ] = remark or other dose.

SMILES	Smad3 FoxH1 inh	MRP-1 activ	Candida biofilm	MRP resist rev
O=C(CC1SC(=O)N(c2ccccc2)C1=O)Nc1ccccc1 (stereo not drawn)	.	6.8	.	.
COc1ccc(C(=O)Nc2nc3ccccc3[nH]2)cc1OC	.	.	.	64.1
COc1ccccc1OCc1ccc(C(=O)N2N=C(C(F)F)CC2(O)C(F)F)o1 (stereo not drawn)	/	.	/	/
O=C1Nc2ccccc2CCC1Sc1nnc(-c2ccc(Cl)cc2)s1 (stereo not drawn)	.	6.6	.	.
CC(C)[C@H](NC(=O)c1ccccc1)C(=O)OCC(=O)/C=C1/N(C)c2ccccc2C1(C)C	/	4.8	/	/
CN1CCN(CC(=O)Nc2cccc3ccccc23)CC1	.	/	/	/
O=C(c1ccc(COc2ccc(Cl)cc2)o1)N1N=C(C(F)F)CC1(O)C(F)F (stereo not drawn)	/	5.6	/	/
CCC(Sc1nc2ccccc2[nH]1)C(=O)Nc1cc(C)on1 (stereo not drawn)	.	.	.	.
Cc1cccc(NS(=O)(=O)c2cc(C(=O)OC(C)C(=O)NCc3ccc4c(c3)OCO4)ccc2C)c1 (stereo not drawn)	/	4.8	/	/
O=C(Nc1ccc2nc(-c3cccs3)[nH]c2c1)c1cccs1	.	.	.	.
Cc1ccc(-c2nnn(CC(=O)N(c3ccccc3F)C(C(=O)NCC3CCCO3)c3c[nH]c4ccccc34)n2)cc1 (stereo not drawn)	/	8.2	/	/
N#CC1=C(N)SC(N)=C(C#N)C1c1cccc(O)c1	.	5.1	.	.
CSC(=[SH+])[N-]N=C(c1ccccn1)c1ccccn1.[Cu][Br]	.	/	/	/
COc1ccc(-c2nc(C#N)c(N3CCc4ccccc4C3)o2)cc1OC	.	.	.	.
Cc1ccc(CNn2cnnc2SCc2ccc(F)cc2)cc1	.	.	.	.
CCCC1S/C(=N/N=C/c2ccc(OC)cc2)N(Cc2ccccc2)C1=O (stereo not drawn)	.	6.0	.	.
CC12CCC(c3nnc(SCc4ccc(Cl)cc4)nc31)C2(C)C (stereo not drawn)	.	5.7	.	.
O=C(O)CC[C@@]1(c2ccccc2)NC(=O)NC1=O	.	/	/	/
Cc1cccc(NC(=O)c2cccc(NS(=O)(=O)c3ccc(Cl)cc3)c2)c1	/	.	/	/
O=[N+]([O-])c1cc(/C=N\Nc2nccs2)ccc1O	78	.	.	.
CC(C)(Oc1ccc(-c2cccc3ccccc23)cc1)C(=O)O	.	/	/	/
O=C(O)C[C@H](Sc1ccccc1)c1ccccc1	.	/	/	/
Cc1ccc(N2C(N)=C(C#N)C(c3cccnc3)C3=C2CCCC3=O)cc1 (stereo not drawn)	.	.	.	.
CN1CCN(CN2C(=O)[C@H]3[C@H]4C=C[C@@H]([C@@H]3C2=O)[C@H]2[C@@H]3C(=O)N(CN5CCN(C)CC5)C(=O)[C@@H]3[C@@H]42)CC1	57	/	/	/
CSc1nc2c(ccc3ccccc32)o1	.	4.9	.	.
SMILES	Smad3 FoxH1 inh	MRP-1 activ	Candida biofilm	MRP resist rev
CCN(CC(=O)NC(C)C)C(=O)c1ccc(S(=O)(=O)N(C)c2ccccc2OC)cc1	.	.	.	.
CCOC(=O)N1CCN(C(=O)CSc2nc3c(cnn3-c3ccc(Cl)cc3)c(=O)[nH]2)CC1	.	.	20.2	.
CCSc1nnc(-c2ccc(C)cc2)c2ccccc12	/	5.6	/	/
COc1ccc(NC2C=CS(=O)(=O)C2)c(OC)c1 (stereo not drawn)	.	.	23.7	.
Cc1nc(/N=C(\N)Nc2ccccc2)nc2ccccc12	.	.	.	.
CNC(=S)Nc1ccc(C23CC4CC(CC(C4)C2)C3)cc1	/	5.2	/	/
COc1ccc2nc(/N=C(\N)NC(=O)C(C)(C)C)nc(C)c2c1	.	.	.	.
O=C(O)[C@H]1Cc2c([nH]c3ccccc23)[C@@H](CCCCO)N1	.	/	/	/
O=C(O)CCCc1nc2ccccc2s1	.	.	.	.
Cc1cccc(NC(=O)CC2SC(=O)N(c3ccccc3)C2=O)c1 (stereo not drawn)	.	8.9	.	.
CN(CCOC(=O)c1ccco1)Cc1ccccc1	.	.	70.4	.
O=C(Nc1ccc(-c2nc3ccc(NC(=O)c4cccs4)cc3[nH]2)cc1)c1cccs1	53.8[fluorescence artefact?]	.	.	.
CCCC1S/C(=N/N=C/c2ccc(OC)cc2)N(Cc2ccc(OC)cc2)C1=O (stereo not drawn)	.	.	.	.
Cc1ccc(S(=O)(=O)NNC(=O)c2snnc2C)cc1	.	.	.	.
Cc1cccc(-n2c(N)cc(=O)nc2SCC(=O)Nc2nnc(CC(C)C)s2)c1	.	.	.	.
COCC(=O)Nc1nnc(COc2ccc(Cl)cc2)s1	.	5.4	.	.
COc1cc(C)ccc1N(CCCN1C(=O)c2cccc3cccc(c23)C1=O)C(=O)c1cccs1	/	8.7	/	/
